Mdm2-MdmX inh: inhibitors of human Mdm2-MdmX association, primary screen, cell-based, luminescence, split luciferase, SaOS-2, uHTS. SaOS-2 split-luciferase Mdm2/MdmX complementation. 3% of 330,000 active. inhibition, % at 8 µM. Protein Mdm4 (Homo sapiens) + E3 ubiquitin-protein ligase Mdm2 (Homo sapiens), …. AID 485346, 2010;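 active = inhibition of at least 50% at 8 µM in the primary screen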
Target sequence (O15151 whole entry, looked up): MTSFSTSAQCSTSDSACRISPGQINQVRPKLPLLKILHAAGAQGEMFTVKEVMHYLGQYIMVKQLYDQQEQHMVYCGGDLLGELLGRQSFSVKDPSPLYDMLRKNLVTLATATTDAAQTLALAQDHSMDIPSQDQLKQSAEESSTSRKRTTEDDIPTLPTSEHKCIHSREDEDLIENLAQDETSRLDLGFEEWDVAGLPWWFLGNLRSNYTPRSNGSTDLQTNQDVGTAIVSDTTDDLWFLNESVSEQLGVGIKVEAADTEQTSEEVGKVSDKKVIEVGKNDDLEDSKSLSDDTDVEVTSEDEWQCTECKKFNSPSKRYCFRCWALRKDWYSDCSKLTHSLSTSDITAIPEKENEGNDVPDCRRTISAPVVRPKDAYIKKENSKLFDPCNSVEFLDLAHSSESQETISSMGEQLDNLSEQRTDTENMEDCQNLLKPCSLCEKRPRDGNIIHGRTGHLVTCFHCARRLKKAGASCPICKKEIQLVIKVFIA
Target sequence (Q00987 whole entry, looked up): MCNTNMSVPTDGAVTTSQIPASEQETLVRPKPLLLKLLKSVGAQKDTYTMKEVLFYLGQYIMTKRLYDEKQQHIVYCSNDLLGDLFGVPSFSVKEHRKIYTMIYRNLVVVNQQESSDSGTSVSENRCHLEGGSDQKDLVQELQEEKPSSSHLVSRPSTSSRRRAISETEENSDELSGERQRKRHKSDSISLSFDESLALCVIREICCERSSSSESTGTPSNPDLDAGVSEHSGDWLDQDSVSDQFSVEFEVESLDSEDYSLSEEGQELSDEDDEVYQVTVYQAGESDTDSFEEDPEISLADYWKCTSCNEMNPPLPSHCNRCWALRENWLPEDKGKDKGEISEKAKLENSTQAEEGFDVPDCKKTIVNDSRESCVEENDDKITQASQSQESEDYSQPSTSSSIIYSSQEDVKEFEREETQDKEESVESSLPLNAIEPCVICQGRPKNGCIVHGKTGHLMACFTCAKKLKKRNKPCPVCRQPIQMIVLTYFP
SKKanGAS inh: S. pyogenes SKKanGAS growth inhibitors in kanamycin, primary screen, streptokinase expression inhibitor project, SKKanGAS strain, BacTiter-Glo luminescence | 1.3% of 300,000 active | inhibition, % at 7.5 µM | 6 h;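 active = mean replicate score, as percent of positive control median, at least 50; inconclusive = mean below 50 but one replicate at or above 50; inactive = mean and every replicate below 50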;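 also: strain carries kanamycin resistance gene driven by streptokinase promoter and grows in 40 µg/ml kanamycin; loss of luminescence reflects streptokinase promoter inhibition or plain growth inhibition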
CSC inhib: cancer stem cell viability inhibitors, primary screen, luminescence; cancer stem cell-like cells viability; inhibition, % at 7.5 µM; 1.1% of 300,000 active; in the data active = inhibition above about 75%; inconclusive = no clear call, values can overlap the other calls; tested in HMLE shEcad cells
Beta cell apopt: inhibitors of cytokine-induced beta cell apoptosis, primary screen, luminescence. INS-1E cytokine-induced death, ATP luminescence, 48 h; percent of positive-control rescue, neutral wells zero. protection from apoptosis, % (test concentration not listed). 0.8% of 300,000 active;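 active = Every replicate reaches about 75%, or at least half do and their mean reaches it too, limit read from the data; inconclusive = At least half of replicates reach the limit but their mean does not; inactive = Under half of replicates reach the limit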;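 also: higher means more ATP so stronger rescue from cytokine killing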
MPTP inh: mitochondrial permeability transition pore inhibitors, primary screen, biochemical, isolated mouse mitochondria, absorbance; Ca2+ swelling absorbance, 30 min; inhibition, % at 10 µM; 1.4% of 360,000 active;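 active = inhibition of 50% or more, scaled per plate between neutral and stimulator controls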
Calb FLC: C. albicans growth inhibition with fluconazole, primary screen, CaCi-2 strain, Alamar Blue fluorescence; C. albicans CaCi-2 (fluconazole-resistant clinical isolate) + fluconazole, 48 h; growth inhibition, % (concentration not given with the values); 0.57% of 300,000 active;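 active = growth inhibition above about 58% in most replicates, limit read from the data, passing the limit was not always enough; inconclusive = exactly half the replicates above a set limit; inactive = most replicates below a set limit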;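 also: all wells also contain fluconazole at 8 µg/ml as a sub-toxic cotreatment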
Mdm2-MdmX conf: Mdm2-MdmX complex disruptors, retested hits, confirmation, luminescence, single concentration; shares compounds with Mdm2-MdmX inh; Mdm2-MdmX binding, luminescent assay; inhibition, % at 8 µM; 55% of 10,000 active; AID 489028, 2010; in the data active = inhibition above about 40%
Full FLuc ctr: full-length luciferase signal inhibition, confirmation, counter-screen for Mdm2/MdmX interaction inhibitor project, cell-based, single concentration, SaOS-2 | AID 504607, 2011 | shares compounds with Mdm2-MdmX inh | SaOS-2 full-length luciferase counterscreen, luminescence | inhibition, % at 8 µM | 77% of 6,200 active;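 active = mean inhibition at 8 µM reaching about 37%, which flags the compound as non-specific, limit read from the data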;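 also: p53-null SaOS-2 cells with luciferase driven by a doxycycline-inducible promoter; compound on cells about two nights before reading with doxycycline added after day one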
Large screens that a line does not name were inactive (follow-up assays come after a bar, where shown). Hits are enriched below; roughly 5.4% of the tested compounds scored in any of these assays.

O=C(NC1=C(NC2CCS(=O)(=O)C2)C(=O)c2ccccc2C1=O)c1ccccc1 (configuration not stated)	Mdm2-MdmX inh 90 | Mdm2-MdmX conf 60 | Full FLuc ctr 49
Oc1ccc(-c2[nH]ncc2-c2ccc(Br)cc2)c(O)c1	Mdm2-MdmX inh 55.7 | Mdm2-MdmX conf inactive
OC(c1cc(-c2ccc(C(F)(F)F)cc2)nc(C(F)(F)F)c1)C1CCCCN1 (configuration not stated)	Mdm2-MdmX inh 96.3, CSC inhib 104.5, Beta cell apopt 108.2 | Mdm2-MdmX conf 98.1 | Full FLuc ctr 51.5
CCn1c(=O)c([N+](=O)[O-])c(Cl)c2ccccc21	Mdm2-MdmX inh 99.5, CSC inhib inconclusive, Beta cell apopt 77.1 | Mdm2-MdmX conf 96.8 | Full FLuc ctr 54.6
COC(=O)CSc1nc2nc(-c3cccs3)cc(C(F)(F)F)c2c(=O)[nH]1	none
COc1ccccc1C(=O)COC(=O)C(NC(=O)Cc1ccccc1)C(C)C (configuration not stated)	none (no result: SKKanGAS inh, Calb FLC)
CCOC(=O)N1CCC(Nc2nc3ccccc3nc2NS(=O)(=O)c2ccc(Cl)cc2)CC1	none
Cc1cc(C)nc(SCC(=O)Nc2nc(-c3ccccc3)c(-c3ccccc3)o2)n1	none
CCC(c1nnnn1-c1ccc2c(c1)OCCO2)N1CCN(c2ncccc2C(F)(F)F)CC1 (configuration not stated)	none (no result: Mdm2-MdmX inh, SKKanGAS inh, CSC inhib, Beta cell apopt, Calb FLC)
COc1cc2c3nnc(-c4ccc(F)cc4)c-3cn(Cc3cccc(F)c3)c2cc1OC	Mdm2-MdmX inh 89 (no result: SKKanGAS inh, Calb FLC) | Mdm2-MdmX conf 100 | Full FLuc ctr 50
CCOC(=O)c1ccc(NC(=O)CSc2nc(N3CCOCC3)nc(N3CCOCC3)n2)cc1	Mdm2-MdmX inh 74.1 | Mdm2-MdmX conf inactive
O=C(Nc1ccc(N2CCN(C(=O)c3cccs3)CC2)cc1)c1ccc([N+](=O)[O-])o1	Mdm2-MdmX inh 72.0, CSC inhib 100.0, Calb FLC inconclusive | Mdm2-MdmX conf 80.0 | Full FLuc ctr 38.6
O=C(Nc1nc(-c2ccccc2)c(-c2ccccc2)s1)c1ccc(S(=O)(=O)N2CCCC2)cc1	Mdm2-MdmX inh 59.4 | Mdm2-MdmX conf inactive
COc1cc(/C=C/C(=O)N2CCN(C(=O)/C=C/c3cc(OC)c(OC)c(OC)c3)CC2)cc(OC)c1OC	Mdm2-MdmX inh 64 | Mdm2-MdmX conf inactive
CCOc1ccc(-c2nnn(CC(=O)NCc3ccc(OC)cc3)n2)cc1OCC	Mdm2-MdmX inh 62 | Mdm2-MdmX conf inactive
CCOC(=O)Cc1csc(NC(=O)CSc2nc(=O)[nH]c3c2CCCC3)n1	none
C=C(C(=O)c1ccccc1)C(c1ccccc1)C(C)C(=O)c1ccccc1 (configuration not stated)	Mdm2-MdmX inh 92.1, CSC inhib 110.8 (no result: Beta cell apopt) | Mdm2-MdmX conf 62.5 | Full FLuc ctr 44.0
COc1ccc(-c2nn(-c3ccccc3)cc2C(=O)Nc2nccs2)cc1	none
Cc1cc(C)c(OC2(c3ccccc3)OC(=O)c3ccccc32)c(C)c1 (configuration not stated)	none
O=C(Nc1ccc(-c2nc3ccccc3o2)cc1)c1cccnc1	none
CCCOc1ccc(C(=O)CCNC(Cc2c[nH]c3ccccc23)C(=O)O)cc1 (configuration not stated)	Mdm2-MdmX inh 87 | Mdm2-MdmX conf inactive
O=S(=O)(NCC(c1ccccc1)N1CCC(O)CC1)c1ccc(Cl)cc1 (configuration not stated)	none
Cc1ccc(S(=O)(=O)/N=C2\C=C(Nc3ccc(O)cc3)C(=O)c3ccccc32)cc1	Mdm2-MdmX inh 95.1, CSC inhib 132.5, Beta cell apopt 119.9 (no result: SKKanGAS inh, Calb FLC) | Mdm2-MdmX conf 89.2 | Full FLuc ctr inactive
CCN1C(=O)[C@H]2[C@@H](c3ccc(C)cc3)N3C(=O)N(c4ccc(C(F)(F)F)cc4)C(=O)[C@@]3(Cc3ccccc3)[C@H]2C1=O	none
COc1ccc(C2CC(=O)Oc3cc(O)cc(O)c32)cc1 (configuration not stated)	none (no result: Beta cell apopt)

Assay outcomes: PubChem BioAssay, several laboratories
